Data as given in PubChem BioAssay (Tox21).
Unmarked numbers belong to inactive results. Records with an inconclusive call do not appear. Where a call stands in place of a potency, no number is given. The source made the active and inactive calls. Unless noted, the call rests on the fitted dose curve.

Columns and labels:
[1] = Nuclear factor erythroid 2-related factor 2/antioxidant responsive element (Nrf2/ARE) small molecule agonists: luciferase reporter gene qHTS assay in human keratinocytes (AID 1919969); further: nearly all actives have a fitted effect of over 35% in size
[2] = G protein-coupled receptor (GPCR) small molecule agonists, calcium flux assay: HEK293 wild type cell line counter screen (AID 1920065)
How it was run: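 Calcium flux counter screen: compound added in agonist mode at 15 concentrations in triplicate to dye-loaded parental HEK293 cells. Fluorescence (480/540) read kinetically for 3 min; ATP served as positive control.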

[3] = p53 small molecule agonists, cell-based qHTS assay with human liver microsomes: qHTS cell viability counter screen (AID 1963579); further: nearly all actives have a fitted effect of over 45% in size
How it was run: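 p53RE-bla cells, 4,000/well, dosed 5 hours after plating, with human liver microsomes (0.5 mg/mL final) plus NADPH (0.5 mg/mL final), 16 hours at 37 C. Viability read as CellTiter-Glo luminescence after 30 min at room temperature.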

[4] = p53 small molecule agonists, cell-based qHTS assay with rat liver microsomes: qHTS cell viability counter screen (AID 1963580); further: nearly all actives have a fitted effect of over 45% in size
How it was run: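 Rat liver microsome (0.5 mg/mL final) and NADPH (0.5 mg/mL final) co-incubation with compounds for 16 h at 37 C on HCT-116 p53RE-bla cells; cytotoxicity taken from intracellular ATP luminescence.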

[5] = p53 small molecule agonists, cell-based qHTS assay: qHTS cell viability counter screen (AID 1963581); further: nearly all actives have a fitted effect of over 45% in size
How it was run: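 Counter screen read by CellTiter-Glo luminescence (ATP content, 30 min at room temperature), run in the same wells as the beta-lactamase reporter read. HCT-116 p53RE-bla cells saw compounds for 16 h at 37 C.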

[6] = target: 5-hydroxytryptamine receptor 2A (Homo sapiens) (UniProt P28223); experiment: 5-hydroxytryptamine receptor 2A (HTR2A) small molecule antagonists, cell-based qHTS assay (AID 1963586); further: nearly all actives have a fitted effect of over 45% in size; further: potency means the concentration at half of the fitted maximal effect
How it was run: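 CHO cells stably expressing human HTR2A were plated for 18 h at 37 C, then loaded with calcium dye for 1 h. Compounds were preincubated 5 min at room temperature before DOI (4 nM solution) was added. Kinetic fluorescence was read for 3 min.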

[7] = target: 5-hydroxytryptamine receptor 2A (Homo sapiens) (UniProt P28223); experiment: 5-hydroxytryptamine receptor 2A (HTR2A) small molecule agonists, cell-based qHTS assay (AID 1963587); further: nearly all actives have a fitted effect of over 30% in size
How it was run: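 Kinetic calcium-flux fluorescence (2 min, 1 sec intervals) after compound addition in agonist mode. HTR2A-CHO cells were cultured 18 h, then dye-loaded 1 h at 37 C.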

[8] = target: Muscarinic acetylcholine receptor M1 (Homo sapiens) (UniProt P11229); experiment: Cholinergic receptor muscarinic 1 (CHRM1) small molecule antagonists, cell-based qHTS assay (AID 1963588); further: nearly all actives have a fitted effect of over 40% in size
How it was run: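 Compounds were tested at 15 concentrations in three independent runs. Dye-loaded CHRM1-CHO cells were exposed 5 min at room temperature before stimulation by acetylcholine added at 50nM. Intracellular calcium was read kinetically on FDSS for 3 min.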

[9] = target: Muscarinic acetylcholine receptor M1 (Homo sapiens) (UniProt P11229); experiment: Cholinergic receptor muscarinic 1 (CHRM1) small molecule agonists, cell-based qHTS assay (AID 1963589); further: nearly all actives have a fitted effect of over 35% in size
How it was run: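 Agonist-mode calcium-flux screen: compounds at 15 concentrations, three independent runs, were pin-transferred onto dye-loaded human CHRM1-CHO cells. Fluorescence was then recorded kinetically every second over minutes.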

[10] = cAMP Responsive Elements (CRE) small molecule agonists, cell-based qHTS assay (AID 1963590)
How it was run: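 Agonist mode: compound added to CRE-bla HEK 293T cells (2,000/well, 18 h after plating) for 3 h at 37 C/5% CO2. Reporter activity detected via FRET beta-lactamase substrate, 2 h room-temperature loading.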

[11] = cAMP Responsive Elements (CRE) small molecule antagonists, cell-based qHTS assay (AID 1963591; active means well fitted inhibition curve with a large enough effect in the signal ratio in the repeat runs, not every such curve was filed as active; the % refers to the signal ratio)
How it was run: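 Antagonist mode: compounds are added alongside the adenylyl cyclase activator NKH477 (0.25 uM final) to CRE-bla HEK293T cells for 3 h. LiveBLAzer FRET substrate, 2 h at room temperature, reports bla expression.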

[12] = target: Beta-2 adrenergic receptor (Homo sapiens) (UniProt P07550); experiment: Adrenergic beta2 receptor (ADRB2) small molecule antagonists, cell-based qHTS assay (AID 1963592); further: nearly all actives have a fitted effect of over 50% in size; further: potency means the concentration at half of the fitted maximal effect
How it was run: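 Assay format: CHO-ADRB2 cells, 18-20hr seeding at 37C/5% CO2, then compound plus 1nM isoproterenol agonist mix for 0.5hr RT. Homogeneous time-resolved fluorescence cAMP detection after 1hr, expressed as 665/615 nm ratio.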

[13] = target: D(2) dopamine receptor (Homo sapiens) (UniProt P14416); experiment: Dopamine D2 receptor (DRD2) small molecule agonists, cell-based qHTS assay (AID 1963594); further: nearly all actives have a fitted effect of over 35% in size
How it was run: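 cAMP accumulation in DRD2-HEK293 cells measured by HTRF after 1 h detection; compounds added 10 min before NKH477 (200nM […]) forskolin-analogue stimulation, 30 min at room temperature, with Ro20-1724 present at 0.1 mM final.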

[14] = target: D(2) dopamine receptor (Homo sapiens) (UniProt P14416); experiment: Dopamine D2 receptor (DRD2) small molecule antagonists, cell-based qHTS assay (AID 1963595; active means well fitted inhibition curve with a large enough effect in the signal ratio in the repeat runs, with a control signal flat; the % refers to the signal ratio; further: potency means the concentration at half of the fitted maximal effect)
How it was run: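 HEK293 cells stably expressing DRD2, preincubated with 0.1 mM Ro20-1724 and compounds 10 min, were stimulated with 200 nM NKH477 plus 12 nM quinpirole for 30 min at room temperature; cAMP measured by HTRF (665/620 nm).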

[15] = target: Gonadotropin-releasing hormone receptor (Homo sapiens) (UniProt P30968); experiment: Human gonadotropin-releasing hormone receptor (GnRHR) small molecule agonists, calcium flux assay in GnRHR-HEK293 cells (AID 1920063); further: nearly all actives have a fitted effect of over 35% in size; further: potency means the concentration at half of the fitted maximal effect
How it was run: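 Agonist mode: compounds at 15 concentrations, in triplicate, went onto calcium dye-loaded GnRHR-HEK293 cells. Intracellular calcium was then followed as 480/540 nm fluorescence at 1 s intervals over 3 min.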

[16] = target: KiSS-1 receptor (Homo sapiens) (UniProt Q969F8); experiment: Human kisspeptin (KISS1R) small molecule agonists, calcium flux assay in KISS1R-HEK293 cells (AID 1920064; active means well fitted activation curve with a large enough effect in the repeat runs)
How it was run: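 Agonist mode: intracellular calcium rise tracked at 1 s intervals over 3 min (480/540 nm) immediately after compound addition to dye-loaded KISS1R-HEK293 stable cells. Each compound tested at 15 concentrations in triplicate.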

[17] = p53 small molecule agonists, cell-based qHTS assay with human liver microsomes (AID 1963577)
How it was run: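 p53RE-bla cells, 4,000/well, compound added after 5 h, with human liver microsomes 0.5 mg/mL and NADPH 0.5 mg/mL final; 16 h at 37 C, then LiveBLAzer 2 h RT, fluorescence.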

[18] = p53 small molecule agonists, cell-based qHTS assay with rat liver microsomes (AID 1963578)
How it was run: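 p53RE-bla cells, 4,000/well, pre-incubated 5 h, then given compounds plus rat liver microsomes (0.5 mg/mL final) and NADPH (0.5 mg/mL final). Incubation 16 h at 37 C; beta-lactamase reporter read by LiveBLAzer fluorescence after 2 h at room temperature.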

[19] = p53 small molecule agonists, cell-based qHTS assay (AID 1963582; active means well fitted activation curve with a large enough effect in the signal ratio in the repeat runs, not every such curve was filed as active; the % refers to the signal ratio)
How it was run: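 Read-out is beta-lactamase FRET fluorescence after 2 h at room temperature with LiveBLAzer B/G substrate. p53 response element-bla cells were treated 16 h at 37 C with compounds in DMSO, added 5 h after seeding.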

[20] = target: Beta-2 adrenergic receptor (Homo sapiens) (UniProt P07550); experiment: Adrenergic beta2 receptor (ADRB2) small molecule agonists, cell-based qHTS assay (AID 1963593);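 further: CHO cells stably overexpressing human ADRB2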
How it was run: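 CHO cells stably over-expressing ADRB2 were plated overnight at 37C, then dosed with compounds plus a stimulation mix containing 100uM IBMX and 25uM Ro-20-1724 for 0.5hr at room temperature. cAMP was measured by HTRF competition, 1hr.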

Chain of 5-hydroxytryptamine receptor 2A (Homo sapiens) (P28223 whole entry, looked up): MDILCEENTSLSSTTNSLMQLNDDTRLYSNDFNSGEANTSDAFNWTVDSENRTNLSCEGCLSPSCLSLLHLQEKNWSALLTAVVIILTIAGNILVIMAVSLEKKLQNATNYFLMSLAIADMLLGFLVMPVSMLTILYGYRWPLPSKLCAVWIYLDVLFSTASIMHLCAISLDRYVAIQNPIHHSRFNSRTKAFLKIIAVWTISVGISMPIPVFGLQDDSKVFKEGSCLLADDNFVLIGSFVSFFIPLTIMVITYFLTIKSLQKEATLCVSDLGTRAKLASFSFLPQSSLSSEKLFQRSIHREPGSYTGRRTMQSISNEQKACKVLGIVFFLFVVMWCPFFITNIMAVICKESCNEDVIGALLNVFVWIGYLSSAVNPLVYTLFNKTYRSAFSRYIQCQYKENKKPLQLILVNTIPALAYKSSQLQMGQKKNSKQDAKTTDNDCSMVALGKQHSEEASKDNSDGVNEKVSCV
Chain of D(2) dopamine receptor (Homo sapiens) (P14416 whole entry, looked up): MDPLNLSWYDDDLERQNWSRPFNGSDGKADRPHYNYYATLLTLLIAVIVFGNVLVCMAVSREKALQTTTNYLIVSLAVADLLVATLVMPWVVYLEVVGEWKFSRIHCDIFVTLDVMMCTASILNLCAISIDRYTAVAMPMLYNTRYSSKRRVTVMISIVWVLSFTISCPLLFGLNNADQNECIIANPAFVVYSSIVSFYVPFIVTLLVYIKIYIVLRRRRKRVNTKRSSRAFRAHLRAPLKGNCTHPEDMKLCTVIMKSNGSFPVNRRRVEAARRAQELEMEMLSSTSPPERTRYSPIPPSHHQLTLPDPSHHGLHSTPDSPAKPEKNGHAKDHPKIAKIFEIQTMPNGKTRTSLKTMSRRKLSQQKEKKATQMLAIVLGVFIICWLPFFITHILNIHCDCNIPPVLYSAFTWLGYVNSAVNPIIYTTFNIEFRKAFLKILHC
Chain of Muscarinic acetylcholine receptor M1 (Homo sapiens) (P11229 whole entry, looked up): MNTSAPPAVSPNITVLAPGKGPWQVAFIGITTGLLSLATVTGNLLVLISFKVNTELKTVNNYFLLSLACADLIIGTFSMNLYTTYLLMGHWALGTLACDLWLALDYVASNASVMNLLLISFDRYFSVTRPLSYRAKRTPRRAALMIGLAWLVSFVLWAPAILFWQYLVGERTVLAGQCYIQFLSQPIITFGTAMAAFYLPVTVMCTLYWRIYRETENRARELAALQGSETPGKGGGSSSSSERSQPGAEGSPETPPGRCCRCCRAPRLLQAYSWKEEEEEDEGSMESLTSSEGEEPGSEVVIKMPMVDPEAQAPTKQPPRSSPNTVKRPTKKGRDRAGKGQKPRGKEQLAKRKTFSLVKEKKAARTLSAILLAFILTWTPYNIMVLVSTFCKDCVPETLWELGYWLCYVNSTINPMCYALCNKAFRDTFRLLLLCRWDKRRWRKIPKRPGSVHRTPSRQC
Chain of KiSS-1 receptor (Homo sapiens) (Q969F8 whole entry, looked up): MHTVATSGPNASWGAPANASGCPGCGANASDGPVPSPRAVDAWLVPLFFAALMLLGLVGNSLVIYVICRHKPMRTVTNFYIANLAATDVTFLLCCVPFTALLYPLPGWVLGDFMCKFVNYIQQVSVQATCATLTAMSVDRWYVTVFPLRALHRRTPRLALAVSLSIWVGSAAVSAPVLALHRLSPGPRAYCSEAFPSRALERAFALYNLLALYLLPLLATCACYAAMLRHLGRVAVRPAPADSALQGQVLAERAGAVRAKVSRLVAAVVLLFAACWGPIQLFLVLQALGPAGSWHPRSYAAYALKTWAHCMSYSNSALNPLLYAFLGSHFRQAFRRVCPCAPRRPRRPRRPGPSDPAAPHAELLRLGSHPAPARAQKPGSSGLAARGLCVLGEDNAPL
Chain of Gonadotropin-releasing hormone receptor (Homo sapiens) (P30968 whole entry, looked up): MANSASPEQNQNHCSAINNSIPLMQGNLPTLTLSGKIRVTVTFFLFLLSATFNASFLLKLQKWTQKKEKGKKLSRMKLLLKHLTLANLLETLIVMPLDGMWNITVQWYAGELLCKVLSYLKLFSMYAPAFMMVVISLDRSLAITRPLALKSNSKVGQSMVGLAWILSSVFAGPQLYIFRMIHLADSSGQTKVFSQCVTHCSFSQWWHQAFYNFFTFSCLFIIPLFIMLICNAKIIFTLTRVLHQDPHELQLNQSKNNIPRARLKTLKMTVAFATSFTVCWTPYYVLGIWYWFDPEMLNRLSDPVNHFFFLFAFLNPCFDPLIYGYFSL
Chain of Beta-2 adrenergic receptor (Homo sapiens) (P07550 whole entry, looked up): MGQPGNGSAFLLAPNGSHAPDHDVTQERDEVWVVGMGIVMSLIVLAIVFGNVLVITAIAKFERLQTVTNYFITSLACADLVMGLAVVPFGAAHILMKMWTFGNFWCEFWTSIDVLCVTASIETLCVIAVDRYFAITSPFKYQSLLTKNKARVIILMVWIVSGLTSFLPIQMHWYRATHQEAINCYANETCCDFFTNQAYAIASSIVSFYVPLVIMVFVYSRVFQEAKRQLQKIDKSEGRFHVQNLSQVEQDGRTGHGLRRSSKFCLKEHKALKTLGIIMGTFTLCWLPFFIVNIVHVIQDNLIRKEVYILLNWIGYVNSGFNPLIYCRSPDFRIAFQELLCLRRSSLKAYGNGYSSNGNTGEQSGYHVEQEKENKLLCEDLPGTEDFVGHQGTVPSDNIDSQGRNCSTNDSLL

| Compound | Potency [1] | Potency [2] | Potency [3] | Potency [4] | Potency [5] | Potency [6] | Potency [7] | Potency [8] | Potency [9] | Potency [10] | Potency [11] | Potency [12] | Potency [13] | Potency [14] | Potency [15] | Potency [16] | Potency [17] | Potency [18] | Potency [19] | Potency [20] |
| --- | --- | --- | --- | --- | --- | --- | --- | --- | --- | --- | --- | --- | --- | --- | --- | --- | --- | --- | --- | --- |
| CCO[C@@H]1O[C@H](C(COCc2ccccc2)OCc2ccccc2)[C@H](OCc2ccccc2)[C@H]1O (some centres undefined) | inactive | inactive | inactive | inactive | inactive | inactive | inactive | inactive | inactive | inactive | inactive | inactive | inactive | inactive | – | – | – | – | – | – |
| Oc1ccc(CCNCCCCCCNCCc2ccccc2)cc1O | – | inactive | inactive | inactive | inactive | – | inactive | – | inactive | – | inactive | inactive | inactive | 8.41 µM (active) | inactive | inactive | inactive | inactive | inactive | – |
| CCCCCCCCCc1ccc(OCCOCCO)cc1 | – | inactive | inactive | inactive | inactive | 5.58 µM (active) | – | – | inactive | – | – | inactive | – | 25.6 µM (active) | 13 µM (active) | inactive | inactive | inactive | – | inactive |
| CCCCCCCCC(CCCCCC)C(=O)O (centres undefined) | – | inactive | inactive | – | inactive | inactive | inactive | – | inactive | – | inactive | inactive | inactive | – | inactive | inactive | inactive | inactive | inactive | – |
| O=C(/C=C/c1ccc(O)c(O)c1)O[C@@H](C(=O)O)[C@@H](OC(=O)/C=C/c1ccc(O)c(O)c1)C(=O)O | – | inactive | inactive | – | inactive | – | inactive | inactive | inactive | inactive | inactive | inactive | – | – | inactive | inactive | inactive | inactive | inactive | – |
| CC[C@H]1OC(=O)[C@H](C)[C@@H](O[C@H]2C[C@@](C)(OC)[C@@H](O)[C@H](C)O2)[C@H](C)[C@@H](O[C@@H]2O[C@H](C)C[C@H](N(C)C)[C@H]2O)[C@](C)(O)C[C@@H](C)CN(C)[C@H](C)[C@@H](O)[C@]1(C)O | – | inactive | inactive | inactive | inactive | – | – | – | – | inactive | – | inactive | inactive | inactive | inactive | inactive | inactive | inactive | inactive | inactive |
| CCOC(=O)c1ccccc1C(=C1C=C(Br)C(=O)C(Br)=C1)c1cc(Br)c(O)c(Br)c1 | – | inactive | inactive | inactive | – | – | inactive | – | inactive | – | – | inactive | inactive | inactive | inactive | inactive | inactive | inactive | – | – |
| O=C(N/N=C/c1ccc([N+](=O)[O-])o1)c1ccc(O)cc1 | – | inactive | – | inactive | inactive | inactive | inactive | inactive | inactive | – | – | inactive | inactive | inactive | inactive | inactive | inactive | inactive | – | – |
| CCCCNC(=S)NCCCC | – | inactive | inactive | inactive | inactive | inactive | inactive | inactive | inactive | inactive | – | inactive | inactive | inactive | inactive | inactive | inactive | inactive | inactive | – |
| CCN(CC)CCCN(c1ccccc1)C1Cc2ccccc2C1 | inactive | – | inactive | inactive | inactive | 11.6 µM (active) | inactive | – | inactive | – | – | 0.106 µM (active) | – | inactive | – | – | inactive | inactive | – | – |
| C=C(C)C(=O)OCC(O)COc1ccc(C(C)(C)c2ccc(OCC(O)COC(=O)C(=C)C)cc2)cc1 (centres undefined) | – | inactive | – | inactive | inactive | – | – | inactive | inactive | – | – | – | inactive | inactive | inactive | inactive | inactive | inactive | – | – |
| COC(=O)C1=C(C)NC(C)=C(C(=O)OCCCN2CCC(c3ccccc3)(c3ccccc3)CC2)C1c1cccc([N+](=O)[O-])c1 (centres undefined) | – | inactive | – | inactive | inactive | inactive | inactive | inactive | inactive | – | – | – | inactive | inactive | inactive | inactive | inactive | inactive | – | – |
| CC(C)(C)c1ccc(OC(=O)c2ccccc2O)cc1 | – | inactive | inactive | inactive | inactive | inactive | inactive | inactive | inactive | – | inactive | inactive | inactive | inactive | inactive | inactive | inactive | inactive | inactive | – |
| CCCCC(CC)CN1CN(CC(CC)CCCC)CC(C)(N)C1 (centres undefined) | – | inactive | – | inactive | inactive | – | – | – | inactive | – | inactive | inactive | inactive | inactive | inactive | inactive | inactive | inactive | inactive | – |
| Cc1ccccn1 | – | inactive | inactive | inactive | inactive | inactive | inactive | inactive | inactive | inactive | inactive | inactive | inactive | inactive | inactive | inactive | inactive | inactive | inactive | inactive |
| CCCOC(=O)c1c(Cl)c(Cl)c(Cl)c(Cl)c1C(=O)OCCC | – | inactive | inactive | inactive | inactive | inactive | inactive | inactive | inactive | inactive | inactive | inactive | inactive | inactive | inactive | inactive | inactive | inactive | – | inactive |
